# Screening data: PubChem BioAssay, National Center for Advancing Translational Sciences (NCATS)
# Sampled rows, rich in hits. Any-hit rate of the full collection: about 19%.
# KB-3-1 cytotox: KB-3-1 parental cell cytotoxicity; KB-3-1 viability, CellTiter-Glo ATP luminescence, 72 h; Potency, µM (doses to about 46.1 µM), actives largely listed as cytotoxic; 1.4% of 400,000 active; AID 1347075; note: nearly all actives have a fitted effect of over 60% in size
#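 Here the drug-naive KB-3-1 line serves as comparator for MDR sub-line selectivity; cells received compound titrations, 72 h at 37 °C, then CellTiter-Glo readout.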
# DT40 TDP1 no CPT: qHTS for Inhibitors of human tyrosyl-DNA phosphodiesterase 1 (TDP1): qHTS in cells in absence of CPT | DT40 Tdp1-/- hTDP1 cells, no CPT, ATP luminescence, 48 h | Potency, µM (series often up to 46.2 µM), usual class: inhibitors | 15% of 420,000 active | AID 686978, 2013; note: nearly all actives have a fitted effect of over 55% in size
#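 DT40 Tdp1-/-;hTDP1 cells, no CPT (DMSO vehicle only), 400 cells/well; compounds pin-transferred; ≥48 hr, 37 °C; CellTiter-Glo 30 min RT dark, luminescence read.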
# HT1080 IDH1KD tx: kills HT-1080 cells with IDH1 knockdown; HT-1080 IDH1 knockdown viability, ATP luminescence, 48 h; Potency, µM (top dose mostly 46.1 µM), hits mostly cytotoxic; 2% of 360,000 active; AID 686971
#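 CellTiter-Glo luminescence after 48 h compound exposure at 37 degrees C of IDH1-knockdown HT-1080 cells in 5% FBS RPMI. %Activity scaled between DMSO wells and cell-free media wells, with curves fitted and assigned curve classes.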
# HT1080NT lethal: kills 2HG-producing HT-1080-NT fibrosarcoma cells | HT-1080-NT fibrosarcoma viability, CellTiter-Glo ATP luminescence, 48 h | Potency, µM (highest dose often 46.1 µM), usual class: cytotoxic | 1.6% of 360,000 active;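 note: NT is the 2HG producing partner of a matched IDH1 knockdown line; nearly all actives have a fitted effect of over 55% in size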
#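 Fibrosarcoma NT cells, 750 per well in 5% FBS RPMI, were exposed to compound for 48 hours. Viability: CellTiter-Glo luminescence.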
# DT40 TDP1 CPT: DT40-hTDP1 cell growth loss with CPT; AID 686979; Potency, µM (titrated, usually from 46.2 µM), hits mostly inhibitors; 12% of 420,000 active; chicken DT40 Tdp1-/-;hTDP1 cells + 20 nM CPT, ATP luminescence, 48 h; note: nearly all actives have a fitted effect of over 55% in size
#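 Chicken DT40 Tdp1-/- cells complemented with human TDP1, 400 cells/well, exposed to compounds plus 20 nM camptothecin for at least 48 h at 37 C; viability read as ATP content by CellTiter-Glo luminescence.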
# KB-V1 cytotox: kills drug-selected multidrug resistant KB-V1 cells. Potency, µM (doses to about 46.1 µM), most hits filed as cytotoxic. 3.4% of 400,000 active. AID 1347076. KB-V1 MDR cells viability, CellTiter-Glo, 72 h; note: nearly all actives have a fitted effect of over 60% in size
#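 Potencies derive from concentration-effect curves fitted to normalized luminescence (CellTiter-Glo) of KB-V1 cells treated for 72 h at 37 degrees C in phenol-red-free DMEM containing 10% FBS.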
# Numbers stand for hits; - = inactive; ? = inconclusive; . = not tested or not shown; ! = a repeat was not active. Calls come from the whole dose curve; as a rule, active = well fitted curve in the direction sought with a large enough effect; inconclusive = small, poorly fitted or top-dose-only effect, or another doubt; inactive = no such curve, though single readings can be large; an effect the other way counts as inactive or inconclusive.
SMILES,KB-3-1 cytotox,DT40 TDP1 no CPT,HT1080 IDH1KD tx,HT1080NT lethal,DT40 TDP1 CPT,KB-V1 cytotox
O=C(NC1CCCCCC1)C1CCN(S(=O)(=O)c2cnc[nH]2)CC1,-,-,-,-,-,?
C[C@]12c3[nH]c4ccccc4c3CCN1C(=O)C(CC(=O)NCc1cccc(C(F)(F)F)c1)C[C@@H]2C(=O)N1CCCCC1 (some centres undefined),-,15µM,?,-,21µM,-
CCOc1cc(/C=C2/SC(=S)NC2=O)ccc1OC(=O)c1ccco1,-,12µM,?,12µM,23µM,-
Cc1cc(C)c2oc(-c3cccc(NC(=O)c4cc5ccccc5o4)c3)nc2c1,-,?,.,.,?,-
Cc1cccc(C(=O)Nc2ccccc2C(=O)NCc2ccco2)c1,-,-,-,-,-,?
COc1ccc(N=Cc2nc(-c3ccccc3)oc2OC(=O)c2ccccc2)cc1,-,23µM,-,-,21µM,-
Cn1ccnc1SCC(=O)Nc1cccc2ccccc12,-,-,-,-,-,-
CCCOc1ccc(F)cc1-c1cc(C(=O)Nc2ccc(OC)c(OC)c2)[nH]n1,?,?,?,?,21µM,21µM
Cn1c(/C(C#N)=C/c2ccc(C(F)(F)F)cc2)nc2ccccc21,.,13µM,.,.,20.6µM,.
Cc1ccc(C)c(-n2c(-c3ccc(Br)cc3)csc2=NC(=O)c2ccccc2F)c1,12µM,4.6µM,-,-,12µM,?
COc1ccc(S(=O)(=O)N(C)C)cc1NC(=O)CSc1nnc(-c2cccnc2)o1,-,-,-,-,-,-
Cc1ccc(OCC(=O)NNC(=S)NC(=O)c2cccs2)c(C)c1,?,16µM,-,-,16µM,-
O=C(OC1CCOC1=O)c1cc(-c2cccs2)nc2ccccc12 (centres undefined),-,-,-,-,-,-
C=CCn1c(=NC(=O)c2sc3ccccc3c2Cl)sc2cc(S(N)(=O)=O)ccc21,-,?,?,?,?,-
COc1ccccc1NC(=O)CSc1nc2c(oc3ccccc32)c(=O)n1-c1ccc(C)cc1,-,8.2µM,.,.,18µM,?
O=C(NCc1cccs1)C(=O)NCC(c1ccco1)N1CCN(c2ccccc2F)CC1 (centres undefined),-,?,-,-,23µM,?
CCS(=O)(=O)N1Cc2ccccc2CC1C(=O)Nc1ncc(C)s1 (centres undefined),-,-,-,-,-,?
O=C(Nc1c2c(nc3ccccc13)CCCC2)c1cccc([N+](=O)[O-])c1,?,-,-,-,-,-
COc1ccc(-c2ccc(=O)[nH]n2)cc1,-,-,-,-,-,1.84µM
Cc1[nH]n(C(N)=S)c(=O)c1N=Nc1ccccc1C(F)(F)F,-,15µM,-,-,?,-
Cc1cc(NC(=O)c2cnn(-c3ccccc3)c2-n2cccc2)ccc1Br,-,?,.,.,18µM,?
O=c1c(CO)cc(CO)cc(CO)c1O,-,-,-,-,-,-
Cc1ccc(NC(=O)C2CCCN2C(=O)c2cccs2)cc1C (centres undefined),-,-,-,-,-,-
N=c1c(C(=O)NCCN2CCOCC2)cc2c(=O)n3ccccc3nc2n1CCCN1CCOCC1,-,-,-,-,-,-
CC1(C)CC(=O)CC(C2(O)C(=O)N(Cc3ccccc3)c3ccccc32)O1 (centres undefined),?,1.8µM,-,-,2.6µM,?
SMILES,KB-3-1 cytotox,DT40 TDP1 no CPT,HT1080 IDH1KD tx,HT1080NT lethal,DT40 TDP1 CPT,KB-V1 cytotox
CCn1c(=O)cc(SCC(=O)Nc2ccc(OC)c(OC)c2)c2ccccc21,-,23µM,-,-,18µM,-
Cc1cc(C)cc(NC(=O)C(c2ccccc2)N2CCCC2)c1 (centres undefined),?,2.9µM,-,-,3.7µM,-
CC(c1ccon1)N(C)C(=O)c1ccc2nc(Cc3cccc(Cl)c3)oc2c1 (centres undefined),-,?,-,-,?,-
CNC(=S)N1N=C(c2ccc(Br)cc2)CC1c1ccc(N(C)C)cc1 (centres undefined),-,?,-,-,?,-
Cc1ccc(Cl)cc1NC(=O)c1sc2nc(-c3ccccc3)cn2c1C,-,15µM,.,.,21µM,-
c1cc2[nH]snc2c2nc(C3CC3)nc12,?,13µM,?,-,18µM,?
COC(=O)c1ccc2c(=O)n(CCCCCC(=O)O)c(=S)[nH]c2c1,-,?,-,-,-,-
CC1CCN(S(=O)(=O)c2ccc3c(ccc(=O)n3CC(=O)Nc3cccc(F)c3)c2)CC1,-,13µM,.,.,15µM,?
CCOC(=O)c1c(NC(=O)CSc2nc3cccnc3n2C)sc(C(C)=O)c1C,-,13µM,-,-,18µM,?
Cn1cc(CNC(=O)c2cc(COc3ccc4c(c3)CCCC4)on2)cn1,.,15µM,-,-,?,.
Cc1ccc(Nc2c(C(C)C)c(C)c(C#N)c3nc4ccccc4n23)cc1,?,15µM,.,.,18µM,-
Cc1ccccc1OCC(O)Cn1c(Br)nc2c1c(=O)n(C)c(=O)n2C (centres undefined),-,?,-,-,?,-
COc1ccc(C(=O)Nc2ccc(N3CCN(C(=O)c4ccccc4)CC3)cc2)cc1[N+](=O)[O-],-,?,-,-,14.6µM,?
Cc1cc(NC(=O)CS(=O)(=O)c2cn(Cc3cccc(C(F)(F)F)c3)c3ccccc23)no1,-,21µM,-,-,?,-
O=C(CSc1nnc(-c2ccccn2)n1Cc1ccco1)c1ccc(Cl)cc1,-,29.1µM,-,-,16.4µM,9.2µM
[S-]C(=Nc1ccc(Cl)cc1)N[n+]1ccccc1,-,?,-,-,?,-
CCOC(Cn1c(SCc2cc(C(C)=O)ccc2OC)nc2ccccc2c1=O)OCC,-,-,-,-,-,-
CCC(CC)C(=O)Nc1nnc(SCC(=O)NC(C)(C)C)s1,-,-,-,-,-,-
COc1ccccc1N1CCN(S(=O)(=O)CCNC(=O)c2cccs2)CC1,-,?,-,-,-,-
CCCN1C2=NCCCN2c2ccccc21,-,-,-,-,-,-
